Results: PubChem BioAssay (NCATS)
Values joined by “and” are separate entries in the source; they are usually repeats but may differ in a detail not shown here. Equal entries are not always repeated. Inconclusive results are not listed. Where a call stands in place of a potency, no number is given. Active and inactive are the calls of the source. The call rests on the fitted dose curve; in most records, active means well fitted curve in the direction sought with a large enough effect; inconclusive means small, poorly fitted or top-dose-only effect, or another doubt; inactive means no such curve, though single readings can be large; an effect the other way counts as inactive or inconclusive.

Assays:
[1] = molecular target: Glutathione peroxidase 1 (Homo sapiens) (UniProt P07203); experiment: Primary qHTS Assay for Inhibitors of Recombinant Selenoprotein Glutathione Peroxidase 1 (GPX1) (AID 1845191); further: nearly all actives have a fitted effect of over 65% in size; further: potency means the concentration at half of the fitted maximal effect
How it was run: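 GPX1 10 nM, GR 100 nM, GSH 1 mM, NADPH 0.5 mM, CHP 0.5 mM (final). 30-min cpd preincubation, RT. Ex340/Em450 read t=0, t=15 min.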

[2] = molecular target: Phospholipid hydroperoxide glutathione peroxidase GPX4 (Homo sapiens) (UniProt P36969); experiment: Primary qHTS Assay for Inhibitors of Recombinant Selenoprotein Glutathione Peroxidase 4 (GPX4) (AID 1845192); further: nearly all actives have a fitted effect of over 65% in size; further: potency means the concentration at half of the fitted maximal effect
How it was run: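 qHTS, GR-coupled: GPX4 200 nM + cpd 30 min RT → GSH 1 mM, NADPH 0.5 mM, GR 100 nM → CHP 0.5 mM start; fluor 340/450 at t0 and t15 min; no-enzyme wells as control.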

[3] = Primary fluorescence-based thiol-reactive (MSTI) qHTS assay for identification of artifact compounds. (AID 1845221);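 further: thiol-reactive compounds lower the probe fluorescence signal; nearly all actives have a fitted effect of over 65% in size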
How it was run: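 Thiol-reactive compounds detected by quenching of 4 uM MSTI fluorescence (525/598 nm) after 1 h room-temperature dark incubation in PBS pH 7.4, 2% DMSO. qHTS titration; percent inhibition Hill-fitted against Acetyl-MSTI/MSTI controls.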

[4] = Quantitative High-Throughput drug screen in 47 multiple myeloma cell lines against the NCATS MIPE library collection: FR4_PLB cell viability assay (AID 1918924; further: nearly all actives have a fitted effect of over 35% in size; further: potency means the concentration at half of the fitted maximal effect)
How it was run: (§1)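 qHTS of the MIPE 4.0 collection: 500 myeloma cells/well, 48 h drug exposure at 37C in 5% CO2, then CellTiter-Glo for 5 min at room temperature before luminescence reading.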

[5] = Quantitative High-Throughput drug screen in 47 multiple myeloma cell lines against the NCATS MIPE library collection: EJM_DSMZ cell viability assay (AID 1918926; further: nearly all actives have a fitted effect of over 30% in size; further: potency means the concentration at half of the fitted maximal effect)
How it was run: (§2)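 Primary qHTS used for cherry-picking: cells at 500/well, library compounds for 48 h (37C, 5% CO2), luminescent ATP assay.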

[6] = Quantitative High-Throughput drug screen in 47 multiple myeloma cell lines against the NCATS MIPE library collection: AMO1_DSMZ cell viability assay (AID 1918927; further: nearly all actives have a fitted effect of over 30% in size; further: potency means the concentration at half of the fitted maximal effect)
How it was run: as §2

[7] = Quantitative High-Throughput drug screen in 47 multiple myeloma cell lines against the NCATS MIPE library collection: ARD_JJKsccE7 cell viability assay (AID 1918929; further: potency means the concentration at half of the fitted maximal effect)
How it was run: as §2

[8] = Quantitative High-Throughput drug screen in 47 multiple myeloma cell lines against the NCATS MIPE library collection: Karpas620_DSMZ cell viability assay (AID 1918959); further: nearly all actives have a fitted effect of over 30% in size; further: potency means the concentration at half of the fitted maximal effect
How it was run: as §1

[9] = Quantitative High-Throughput drug screen in 47 multiple myeloma cell lines against the NCATS MIPE library collection: KMM1_JCRB cell viability assay (AID 1918960); further: nearly all actives have a fitted effect of over 30% in size; further: potency means the concentration at half of the fitted maximal effect
How it was run: (§3)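 500 cells/well; MIPE 4.0 library pinned in; 48 h, 37 °C, 5% CO2; CellTiter-Glo ATP luminescence. Controls: DMSO = 100% viability, medium only = 0%.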

[10] = Quantitative High-Throughput drug screen in 47 multiple myeloma cell lines against the NCATS MIPE library collection: KHM11_PLB cell viability assay (AID 1918962); further: nearly all actives have a fitted effect of over 35% in size; further: potency means the concentration at half of the fitted maximal effect
How it was run: as §1

[11] = Quantitative High-Throughput drug screen in 47 multiple myeloma cell lines against the NCATS MIPE library collection: JIM3_ECACC cell viability assay (AID 1918963; further: nearly all actives have a fitted effect of over 35% in size; further: potency means the concentration at half of the fitted maximal effect)
How it was run: as §1

[12] = Quantitative High-Throughput drug screen in 47 multiple myeloma cell lines against the NCATS MIPE library collection: H1112_PLB cell viability assay (AID 1918967; further: nearly all actives have a fitted effect of over 30% in size; further: potency means the concentration at half of the fitted maximal effect)
How it was run: as §2

[13] = Quantitative High-Throughput drug screen in 47 multiple myeloma cell lines against the NCATS MIPE library collection: Karpas25_ECACC cell viability assay (AID 1918968; further: nearly all actives have a fitted effect of over 35% in size; further: potency means the concentration at half of the fitted maximal effect)
How it was run: as §2

[14] = Primary redox qHTS assay for identification of artifact compounds. (AID 1845223)
How it was run: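 Redox-cycling detection via DTT (250 uM final) oxidation coupled to Amplex Red (25 uM)/HRP (250 mU/mL) in HBSS. 15 min preincubation plus 30 min after DTT, room temperature. Ex/Em 525/598 nm; 4-parameter Hill fit against DMSO and 10 uM DA3003.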

[15] = Quantitative High-Throughput drug screen in 47 multiple myeloma cell lines against the NCATS MIPE library collection: Delta47_JCRB cell viability assay (AID 1918925; further: nearly all actives have a fitted effect of over 45% in size; further: potency means the concentration at half of the fitted maximal effect)
How it was run: as §2

[16] = Quantitative High-Throughput drug screen in 47 multiple myeloma cell lines against the NCATS MIPE library collection: JIM1_ECACC cell viability assay (AID 1918964; further: potency means the concentration at half of the fitted maximal effect)
How it was run: as §2

[17] = Quantitative High-Throughput drug screen in 47 multiple myeloma cell lines against the NCATS MIPE library collection: INA6_PLB cell viability assay (AID 1918965; further: nearly all actives have a fitted effect of over 55% in size; further: potency means the concentration at half of the fitted maximal effect)
How it was run: (§4)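 Luminescent ATP measurement with CellTiter-Glo gives viability, scaled between DMSO-only wells (100%) and media-only wells (0%). Cells, 500 per well, faced library compounds for 48 hours at 37C.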

[18] = Quantitative High-Throughput drug screen in 47 multiple myeloma cell lines against the NCATS MIPE library collection: ARP1_JJKsccF8 cell viability assay (AID 1918928; further: nearly all actives have a fitted effect of over 40% in size; further: potency means the concentration at half of the fitted maximal effect)
How it was run: as §3

[19] = Quantitative High-Throughput drug screen in 47 multiple myeloma cell lines against the NCATS MIPE library collection: Karpas417_ECACC cell viability assay (AID 1918961); details: Karpas417 myeloma viability, CellTiter-Glo ATP luminescence, 48 h; viability (% of DMSO): at 45.8 µM (top of the series); further: potency means the concentration at half of the fitted maximal effect
How it was run: as §4

[20] = Quantitative High-Throughput drug screen in 47 multiple myeloma cell lines against the NCATS MIPE library collection: JJN3_DSMZ cell viability assay (AID 1918966; further: potency means the concentration at half of the fitted maximal effect; nearly all actives have a fitted effect of over 50% in size)
How it was run: as §2

Chain of Glutathione peroxidase 1 (Homo sapiens) (P07203 whole entry, looked up): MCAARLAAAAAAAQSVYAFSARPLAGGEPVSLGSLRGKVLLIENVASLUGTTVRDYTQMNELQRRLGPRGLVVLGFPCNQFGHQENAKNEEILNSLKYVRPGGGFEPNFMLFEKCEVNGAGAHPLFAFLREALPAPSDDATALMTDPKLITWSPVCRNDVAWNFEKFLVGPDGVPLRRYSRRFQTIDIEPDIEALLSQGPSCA
Chain of Phospholipid hydroperoxide glutathione peroxidase GPX4 (Homo sapiens) (P36969 whole entry, looked up): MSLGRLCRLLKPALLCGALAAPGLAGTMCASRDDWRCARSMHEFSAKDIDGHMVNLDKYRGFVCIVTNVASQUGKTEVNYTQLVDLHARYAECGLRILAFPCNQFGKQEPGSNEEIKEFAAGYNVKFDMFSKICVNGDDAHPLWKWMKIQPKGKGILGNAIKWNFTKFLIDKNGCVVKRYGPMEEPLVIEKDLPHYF

Row | SMILES | Potency [1] | Potency [2] | Potency [3] | Potency [4] | Potency [5] | Potency [6] | Potency [7] | Potency [8] | Potency [9] | Potency [10] | Potency [11] | Potency [12] | Potency [13] | outcome [14] | Potency [15] | Potency [16] | Potency [17] | Potency [18] | Potency [19] | Potency [20]
1 | CCC(C)(Oc1ccc(C2(c3ccc(OC(C)(CC)C(=O)O)cc3)CCCCC2)cc1)C(=O)O (stereo unspecified) | inactive | inactive | inactive | inactive | inactive | inactive | inactive | inactive | inactive | inactive | inactive | inactive | 13.2 µM (active) |  |  |  |  |  |  | 
2 | OC(CN1CCN(c2cccc(Cl)c2)CC1)C(c1ccccc1)c1ccccc1 (stereo unspecified) | inactive | inactive | inactive | inactive | inactive |  | inactive |  | inactive |  | inactive |  |  | inactive |  |  |  |  |  | 
3 | O=C(O)c1cccc(-c2noc(-c3ccccc3F)n2)c1 | inactive | inactive | inactive | inactive | inactive | inactive | 14.8 µM (active) | inactive | inactive |  | inactive | inactive |  | inactive | inactive | inactive |  |  |  | 
4 | COc1cc2c(N3CCN(C(=O)Nc4ccc(OC(C)C)cc4)CC3)ncnc2cc1OCCCN1CCCCC1 | inactive | inactive | inactive |  |  | inactive | inactive | inactive | inactive | 8.33 µM (active) |  |  |  | inactive |  |  | 3.72 µM (active) |  |  | 
5 | Nc1nc(N)c(N=O)c(OCC2CCCCC2)n1 | inactive | inactive |  | 18.7 µM (active) | 10.5 µM (active) | 13.2 µM (active) | 5.26 µM (active) | 13.2 µM (active) | 6.62 µM (active) |  | 9.35 µM (active) |  | 5.9 µM (active) |  | 4.18 µM (active) |  |  | 14.8 µM (active) | 2.64 µM (active) | 16.6 µM (active)
6 | Nc1cc(C(Cl)=C(Cl)Cl)c(S(N)(=O)=O)cc1S(N)(=O)=O | inactive | inactive |  | inactive | inactive | inactive | inactive | inactive | inactive | inactive | inactive | inactive | inactive |  | inactive | inactive | inactive | inactive | inactive | 
7 | Cc1cc2c(s1)Nc1ccccc1N=C2N1CCN(C)CC1 | 16.1 µM (active) | inactive |  | inactive | inactive | inactive |  | inactive | inactive |  | inactive | inactive | 3.32 µM (active) | inactive | inactive | inactive |  | inactive | inactive | 
8 | CC[C@]1(O)C[C@H]2CN(CCc3c([nH]c4ccccc34)[C@@](C(=O)OC)(c3cc4c(cc3OC)N(C=O)[C@H]3[C@@](O)(C(=O)OC)[C@H](OC(C)=O)[C@]5(CC)C=CCN6CC[C@]43[C@@H]65)C2)C1 | inactive | inactive |  | inactive |  | 0.372 µM (active) | 0.0662 µM (active) | 0.0166 µM (active) | 0.0469 µM (active) |  |  | 0.0093 µM (active) |  |  | 0.0047 µM (active) | 0.0209 µM (active) |  | 0.003 µM (active) | 0.935 µM (active) | 0.0935 µM (active)
9 | O=P(O)(O)C(O)(Cn1ccnc1)P(=O)(O)O | inactive | inactive |  | inactive | inactive |  |  | inactive | inactive | inactive | inactive | inactive |  |  | inactive |  |  | inactive |  | 
10 | Oc1ccc(OCc2ccccc2)cc1 | inactive | inactive |  | inactive | inactive | inactive | inactive | inactive |  |  | inactive | inactive |  |  |  | inactive |  | 18.7 µM (active) | inactive | 
11 | O=c1ccc2ccc(O)c(O)c2o1 | inactive | inactive |  | inactive |  |  | inactive | 23.5 µM (active) |  | 11.8 µM (active) |  |  | 3.32 µM (active) |  | 6.62 µM (active) |  |  |  |  | 16.6 µM (active)
12 | Cc1cc(=O)oc2cc(O)ccc12 | 18 µM (active) and 4.09 µM (active) | 12.8 µM (active) and 1.61 µM (active) |  | inactive | inactive | inactive | inactive | inactive | inactive | 0.0662 µM (active) | inactive | inactive | 4.69 µM (active) |  |  |  |  | inactive |  | 
13 | O=C(O)c1cn(-c2ccc(F)cc2)c2cc(N3CCNCC3)c(F)cc2c1=O | inactive | inactive |  | inactive | inactive | inactive | inactive |  | inactive |  | inactive | inactive |  |  |  | inactive | inactive |  |  | 
14 | COC(=O)N[C@H](C(=O)N[C@@H](Cc1ccccc1)[C@@H](O)CN(Cc1ccc(-c2ccccn2)cc1)NC(=O)[C@@H](NC(=O)OC)C(C)(C)C)C(C)(C)C | inactive | inactive |  | inactive | inactive |  | inactive | inactive | inactive | inactive | inactive | inactive |  |  | inactive |  | inactive | 16.6 µM (active) |  | 
15 | CC1(C)CCC(C)(C)c2cc(NC(=O)c3ccc(C(=O)O)cc3)ccc21 | inactive | 10 µM (active) |  | inactive |  |  | 13.2 µM (active) |  |  |  |  | 10.5 µM (active) | 20.9 µM (active) |  | 16.6 µM (active) | inactive |  | inactive |  | 
16 | C[Se]CCC(N)C(=O)O (stereo unspecified) | inactive | inactive |  | inactive | inactive |  | inactive |  | inactive |  | inactive | inactive | inactive |  | inactive | inactive |  | inactive | inactive | 
